Screening data from PubChem BioAssay.
PINK1 expr mod: A Quantitative High throughput Screen to Identify Chemical Modulators of PINK1 Expression. PINK1 immunofluorescence, high-content cytometry, 24 h. Potency, µM (series often up to 76.6 µM), usual class: activators. hit rate 0.2% among 410,000; active means well fitted activation curve with a large enough effect; inconclusive means small, poorly fitted or top-dose-only effect; cell line not stated here; further: nearly all actives have a fitted effect of over 65% in size
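Compound titrations (5 concentrations, 24 h) on a stable cell line; DMSO and CCCP controls. Endpoint: fixed-cell PINK1 immunofluorescence with mitochondrial, cell and nuclear markers, scanned by microplate cytometer.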
ClpP mod: qHTS Assay for Activators of ClpP; hit rate 1.9% among 340,000; ATP-dependent Clp protease proteolytic subunit (Bacillus subtilis (strain 168)), P80244; purified B. subtilis ClpP, FRET peptide cleavage, 20 min; AID 651965, 2013; Potency, µM (titrated, usually from 57.5 µM); active means well fitted falling curve with a large enough effect; inconclusive means small, poorly fitted or top-dose-only effect; inactive means no such curve, though single readings can be large or run the other way; further: the source files actives as falling curves though it sought activators and does not explain the sign; nearly all actives have a fitted effect of over 65% in size
Target sequence (P80244 whole entry, looked up): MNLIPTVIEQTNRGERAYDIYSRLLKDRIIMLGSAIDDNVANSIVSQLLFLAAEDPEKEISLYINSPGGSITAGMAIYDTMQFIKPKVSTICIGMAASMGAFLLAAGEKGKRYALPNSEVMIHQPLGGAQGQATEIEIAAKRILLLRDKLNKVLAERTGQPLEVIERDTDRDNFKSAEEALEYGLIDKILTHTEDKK
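Purified B. subtilis ClpP, 10 microg/mL final in Tris/HCl pH8 with KCl, BSA, glycerol and Tween-20, cleaved an Abz/nitrotyrosine-quenched decapeptide. Fluorescence (ex 320, em 430) was read at 0 and 20 min at room temperature. Delta was normalized to 5.8 microM ADEP and DMSO/no-enzyme controls.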
Sfp inh: qHTS Assay for Inhibitors of Bacillus subtilis Sfp phosphopantetheinyl transferase (PPTase). Biochemical Sfp PPTase activity, qHTS. Potency, µM, hits mostly inhibitors. hit rate 3.5% among 310,000. 4'-phosphopantetheinyl transferase ffp (Bacillus subtilis), Q9F4F7;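 further: the enzyme is Sfp with the accession as filed and its product quenches rhodamine fluorescence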
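Step 1, compound plus 15 nM Sfp-PPTase, 15 min, room temperature. Step 2, add rhodamine-CoA (5 uM) and BHQ-2-YbbR (12.5 uM). Step 3, read 525/598 nm fluorescence at 0 and 30 min.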
Epigenetic reg: Quantitative High-Throughput Screen for Regulators of Epigenetic Control. murine LDR cells, GFP reporter derepression, 30 h. hit rate 0.2% among 280,000. Potency, µM (top dose mostly 53.9 µM), most hits filed as activators; further: nearly all actives have a fitted effect of over 60% in size
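Reporter derepression read as number of fluorescent GFP-positive objects, 20-120 um in size, counted by laser-scanning cytometer. Mouse LDR line with an epigenetically silenced CMV-GFP locus; compound incubation 30 h, 37 C.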
RORg inh: qHTS for inhibitors of ROR gamma transcriptional activity | Drosophila S2 Gal4-RORgamma UAS-luciferase reporter, 20 h | Potency, µM (doses to about 53.6 µM), hits mostly inhibitors | hit rate 5.4% among 310,000; further: nearly all actives have a fitted effect of over 60% in size
Target sequence (P51450 whole entry, looked up, the tested form may be a part): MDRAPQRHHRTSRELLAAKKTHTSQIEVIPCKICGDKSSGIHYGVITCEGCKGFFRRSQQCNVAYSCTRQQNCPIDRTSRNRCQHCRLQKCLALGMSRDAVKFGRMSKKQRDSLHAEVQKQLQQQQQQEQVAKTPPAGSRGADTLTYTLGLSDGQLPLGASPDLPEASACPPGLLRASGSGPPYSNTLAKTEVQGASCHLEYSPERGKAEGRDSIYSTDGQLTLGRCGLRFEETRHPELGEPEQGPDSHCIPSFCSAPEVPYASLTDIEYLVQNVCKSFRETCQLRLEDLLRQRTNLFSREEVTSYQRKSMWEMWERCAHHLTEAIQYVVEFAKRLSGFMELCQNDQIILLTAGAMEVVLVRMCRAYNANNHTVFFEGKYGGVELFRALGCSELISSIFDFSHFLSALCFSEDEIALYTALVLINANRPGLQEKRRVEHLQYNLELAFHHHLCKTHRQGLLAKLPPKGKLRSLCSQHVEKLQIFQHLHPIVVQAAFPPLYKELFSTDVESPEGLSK
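A Gal4/UAS one-hybrid system in insect cells: metallothionein-promoter Gal4–ROR gamma fusion plus Photinus luciferase reporter. Copper sulfate 700 uM final, 20 hr ambient incubation, luminescent detection after 10 min with reagent.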
Gal4-VP16 FLuc: VP16 counterscreen qHTS for inhibitors of ROR gamma transcriptional activity; hit rate 3.5% among 310,000; Drosophila S2 Gal4-VP16 UAS-luciferase, luminescence, 20 h; AID 2546, 2010; Potency, µM (doses to about 53.6 µM), hits mostly inhibitors;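 further: Gal4-VP16 expression switched on by copper sulfate through the metallothionein promoter; nearly all actives have a fitted effect of over 50% in size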
A number is an active result. Sampled rows, rich in hits. Any-hit rate of the full collection: about 8.1%. Unless noted, the call rests on the fitted dose curve; in most records, active means well fitted curve in the direction sought with a large enough effect; inconclusive means small, poorly fitted or top-dose-only effect, or another doubt; inactive means no such curve, though single readings can be large; an effect the other way counts as inactive or inconclusive.

`C=CCn1nc([N+](=O)[O-])nc1Sc1cccc2cccnc12` gave PINK1 expr mod inactive, ClpP mod inactive, Sfp inh inactive, Epigenetic reg inconclusive, RORg inh 8.91µM and Gal4-VP16 FLuc inconclusive.
Screening CCn1c(N)c(C(=O)NCCOC)sc1=S returned PINK1 expr mod inactive, ClpP mod inactive, Sfp inh 56µM, Epigenetic reg inactive, RORg inh inactive and Gal4-VP16 FLuc inactive.
CN(C)CCOc1ccc(C(C)(C)c2ccccc2)cc1 was read as PINK1 expr mod inactive, ClpP mod inactive, Sfp inh 45µM, Epigenetic reg inactive, RORg inh inactive and Gal4-VP16 FLuc inactive.
Screening CC1CCN(S(=O)(=O)c2cc(C(=O)N3CCN(c4cccc(Cl)c4)CC3)n(C)c2)CC1 returned PINK1 expr mod inactive, ClpP mod inactive and Epigenetic reg inactive.
`CC(=O)C1=C(C)NC(SCC(N)=O)=C(C#N)C1c1ccco1` (stereo unspecified) gave PINK1 expr mod inactive, Sfp inh 89µM, Epigenetic reg inactive, RORg inh inconclusive and Gal4-VP16 FLuc inactive.
`O=C(NC(=S)Nc1ccccn1)c1ccccc1` gave PINK1 expr mod inactive, ClpP mod inactive, Sfp inh inconclusive, Epigenetic reg inactive, RORg inh inconclusive and Gal4-VP16 FLuc inconclusive.
`Fc1ccc(Nc2c(-c3c[nH]c4ccccc34)nc3ccccn23)cc1` gave PINK1 expr mod inactive, ClpP mod inactive and Epigenetic reg inactive.
`COc1ccc(-c2cnc(NCc3cc4c(cc3[N+](=O)[O-])OCO4)n2C)cc1` gave PINK1 expr mod inactive, ClpP mod inactive, Sfp inh 50µM, Epigenetic reg inactive, RORg inh inactive and Gal4-VP16 FLuc inactive.
For Cc1ccc2[nH]c(=O)c(C(c3nnnn3C(C)(C)C)N3CCN(C(=O)c4ccco4)CC3)cc2c1 (stereo unspecified) the results were PINK1 expr mod inactive, ClpP mod inconclusive, Sfp inh 45µM, Epigenetic reg inactive, RORg inh inactive and Gal4-VP16 FLuc inactive.
CC(C)Cc1[nH]c(=O)c(C#N)c2c1COC(C)(C)C2 was read as PINK1 expr mod inactive, ClpP mod inconclusive, Sfp inh inactive, Epigenetic reg inactive, RORg inh inactive and Gal4-VP16 FLuc inactive.
For CCc1ccc(NC(=S)N2CCN(S(=O)(=O)c3ccccc3)CC2)cc1 the results were PINK1 expr mod inactive, ClpP mod inactive, Sfp inh inactive, RORg inh 18µM and Gal4-VP16 FLuc inconclusive.
Screening Cc1ccccc1CCNC(=O)c1ccc(Cn2c(=O)c3cccn3c3cccnc32)cc1 returned PINK1 expr mod inactive, ClpP mod inactive and Epigenetic reg inactive.
Screening CC(=O)c1c(C)[nH]c(C(=O)OCC(=O)Nc2ccc(Cl)cc2[N+](=O)[O-])c1C returned PINK1 expr mod inconclusive, ClpP mod inactive, Sfp inh inactive, Epigenetic reg inactive, RORg inh inconclusive and Gal4-VP16 FLuc 5µM.
Cc1ccc2nc(CN3CCN(C(=O)Nc4ccc(F)cc4)CC3)oc2c1 was read as PINK1 expr mod inactive, ClpP mod inactive and Epigenetic reg inactive.
Screening S=c1[nH]cnc2sc(-c3ccccc3)cc12 returned PINK1 expr mod inactive, Sfp inh inactive, Epigenetic reg inactive, RORg inh 1.41µM and Gal4-VP16 FLuc 4.47µM.
O=C(O)CN1C(=O)C2C3CC(C2C1=O)C1C(c2ccccc2)c2sc(=O)[nH]c2SC31 (stereo unspecified) was read as PINK1 expr mod inactive, ClpP mod inactive, Sfp inh inactive, Epigenetic reg inactive, RORg inh inactive and Gal4-VP16 FLuc inactive.
Screening CC1CCN(C(=O)c2ccc3c(c2)N(Cc2ccccc2F)C(=O)c2ccccc2S3(=O)=O)CC1 returned PINK1 expr mod inactive, ClpP mod inactive and Epigenetic reg inactive.
`Cc1ccccc1C(=O)NC(=S)NCCC1=CCCCC1` gave PINK1 expr mod inactive, Sfp inh inactive, Epigenetic reg inactive, RORg inh 4µM and Gal4-VP16 FLuc 16µM.
`COc1ccc(-n2c(=O)c3ccc(C(=O)NCc4ccc(C)cc4)cc3n(CC(=O)Nc3ccc(C)cc3)c2=O)cc1` gave PINK1 expr mod inactive, ClpP mod inconclusive and Epigenetic reg inactive.
Screening Cc1ccc(/C=C/C(=O)Nc2ccc(Cl)cc2Cl)cc1 returned PINK1 expr mod inactive, ClpP mod inactive and Epigenetic reg inactive.
Screening CC(Oc1ccccc1)C(=O)Nc1cccc(-c2cn3cccnc3n2)c1 (stereo unspecified) returned PINK1 expr mod inactive, ClpP mod inactive and Epigenetic reg inactive.
For CCOc1ccc(N2CC(NC(=O)/C=C\c3ccc4c(c3)OCO4)CC2=O)cc1 (stereo unspecified) the results were PINK1 expr mod inactive, ClpP mod inactive and Epigenetic reg inactive.
For C/C(=N\NC(=S)Nc1ccccc1C)c1ccc(O)cc1 the results were PINK1 expr mod inactive, Sfp inh 25µM, Epigenetic reg inactive, RORg inh 10µM and Gal4-VP16 FLuc inconclusive.
Screening CC(C)CC(=O)Nc1ccc2c(c1)OCO2 returned PINK1 expr mod inactive, Sfp inh inactive, Epigenetic reg inactive, RORg inh inactive and Gal4-VP16 FLuc inactive.
Screening Cc1ccc2c(Cl)cc(Cl)c(OCC(=O)NC(=O)NCc3ccco3)c2n1 returned PINK1 expr mod inconclusive, ClpP mod inconclusive, Sfp inh inactive, Epigenetic reg inactive, RORg inh 10µM and Gal4-VP16 FLuc inactive.
COc1ccc(/C=N/NC(=O)c2cc(C)oc2C)cc1OCc1ccccc1 was read as PINK1 expr mod inactive, Sfp inh inactive, RORg inh 10µM and Gal4-VP16 FLuc inconclusive.
O=C(NCc1ccccc1Cl)c1ccc(Cn2c(=O)c3cccn3c3cccnc32)cc1 was read as PINK1 expr mod inactive, ClpP mod inconclusive and Epigenetic reg inconclusive.
For Cc1ccc(Cn2nc(C)c(NC(=O)c3nn(C)cc3Cl)c2C)cc1 the results were PINK1 expr mod inactive, ClpP mod inactive, Sfp inh inactive, Epigenetic reg inactive, RORg inh inconclusive and Gal4-VP16 FLuc inactive.
CNc1ccccc1C(C)(C)c1cc(-c2cccc(OC)c2)no1 was read as PINK1 expr mod inconclusive, Sfp inh inactive, Epigenetic reg inactive, RORg inh 1.4µM and Gal4-VP16 FLuc inconclusive.
`O=S(=O)(NCCNCC=Cc1ccc(Br)cc1)c1cccc2cnccc12` gave PINK1 expr mod inactive and ClpP mod inactive.
Screening O=C(COc1ccc(F)cc1)NCc1ccc2c(c1)CCN2C(=O)c1ccc(F)cc1 returned PINK1 expr mod inactive, ClpP mod inactive and Epigenetic reg inactive.
`Fc1ccc(CNc2nc(-c3ccc(Cl)cc3)cc(C(F)(F)F)n2)cc1` gave PINK1 expr mod 40µM, ClpP mod inactive and Epigenetic reg inactive.
O=C(CNc1ccccc1)N/N=C/c1c(O)ccc2ccccc12 was read as PINK1 expr mod inactive, ClpP mod inactive, Sfp inh inactive, RORg inh 1.58µM and Gal4-VP16 FLuc 2.82µM.
